In the supplement of paper PMC11417369:
± gives the standard deviation of the averaged measurements. In all, about 25,000 sequences were measured (“ln(normalized median fluorescence intensity)”: median about 10, highest 2% from about 12 on). Shown is part of a subset that was picked to be rich in the highest values.

These sequences were tested on PfAP2-G AP2 domain (GST-tagged) (assay: gcPBM binding intensity (ln(normalized median fluorescence intensity)); higher = stronger DNA binding).
Outline: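 GST-tagged P. falciparum DNA-binding domains produced in E. coli were incubated for 1 h on an Agilent 4 × 180k array of primer-extended double-stranded 36-bp intergenic genomic probes with negative controls. Binding intensity is the highest Masliner-normalised natural-log median intensity across replicate spots of either probe orientation, with bound protein detected by Alexa488 anti-GST antibody at 488 nm.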

Sequence	gcPBM binding intensity (ln)
ATGTTCTTTAAAACCACACACCCCCCAACCCCCCTC [CACACA_site2373]	11.7 ± 1
TTTTCTCAATTTTGGTGTACTTTTTTCTTAACACAT [XGTACX_site8918]	11.7 ± 1
CCAACATTTTTTAGAAGTACATTTTTATATTTATTA [XGTACX_site5179]	11.3 ± 0.83
TATATATATATATAATGTACAGAAAAAAAAAAAAAA [XGTACX_site6141]	10.8 ± 0.86
GATATAAGGGTATGAAGTACATAAATATTTTATGCT [XGTACX_site1886]	11.3 ± 0.88
TTAATATAATAGAAGTGTACACACATATTTATGTGT [XGTACX_site6672]	11.5 ± 0.78
AATAAATAAAGAAGTACACACATATATATATATATA [CACACA_site4314]	11.7 ± 1.1
TATATATATATTATATGTACGTATGTATGTATATAT [XGTACX_site6451]	11.3 ± 0.8
AAGATTAAACATTGCACACAGAAATATATTTTCTAT [CACACA_site2374]	9.91 ± 0.099
TGATCTTTACACATATTATATATATATAAAAAAAAA [XGTACX_negctrl_site360]	9.99 ± 0.26
CCTTTCTATTGAAAATGTACATATATATTATTATAT [XGTACX_site5527]	11.1 ± 0.71
TTATGATATATTTGTTGTACGCTTTTTTTATGAACT [XGTACX_site573]	11.8 ± 1.1
TAAAATTTTTGTTTTTGTACGAAACATCAATTTTAC [XGTACX_site4963]	10.7 ± 0.34
ATTATATAATTTAATCGTACACAAATATTTGTTAGT [XGTACX_site5913]	11.3 ± 0.8
ATACACATAACATATATATATATATATATATATATC [CACACA_negctrl_site278]	9.73 ± 0.057
AAAAGAACAATGAAGTGTACTAATAATTATTTATGT [XGTACX_site6649]	11.3 ± 0.79
AAAAAAAAAAAAAAAAGTACATATGCTCAAGAGATG [XGTACX_site3783]	11.5 ± 0.82
TATATGCATAATAACTGTACACAAATTGGGGTTGAT [XGTACX_site459]	11.6 ± 0.63
ATATTATCACAAGGTGGTACACAAAAAAAAAAAAAA [XGTACX_site8224]	11.4 ± 0.95
AATAATGTATGAAATAAACACACAAGTAAGTACATA [CACACA_site8776]	11.7 ± 0.91
AGAAAAAAAAAAAGTACACACATATAATATATATAT [CACACA_site2973]	11.6 ± 1.2
ATATAAAAAAAAAAAAGTACACATAAACAAATGCAT [XGTACX_site4241]	11.7 ± 1
ATTTGCTTTTATTTTACACACTTGCTCCTGTTGTAC [CACACA_site1088]	10.9 ± 0.42
TACATAATAATAAGGCGTACATAAAAATTAAAAATT [XGTACX_site8769]	11.4 ± 1
AAATTAAAATATAATACACACATAAAAAAAAAAAAA [CACACA_site4183]	9.82 ± 0.38
